The list is not random: actives were taken first. Their share in the collection is about 6.8%.
KB-3-1 cytotox – qHTS assay for MDR1-selective chemotherapeutics: Primary screen using the parental adenocarcinoma cell KB-3-1. KB-3-1 viability, CellTiter-Glo ATP luminescence, 72 h. Potency, µM (doses to about 46.1 µM), actives largely listed as cytotoxic. actives 1.4% (n = 400,000); also: % is scaled to controls: 0 for no effect and ±100 for the full control effect; nearly all actives have a fitted effect of over 60% in size
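Here the drug-naive KB-3-1 line serves as comparator for MDR sub-line selectivity; cells received compound titrations, 72 h at 37 °C, then CellTiter-Glo readout.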
PTAP TSG101 blk – qHTS Assay for Iinhibitors of HIV-1 Budding by Blocking the Interaction of PTAP/TSG101; Tumor susceptibility gene 101 protein (Homo sapiens), Q99816; Fluorescence polarization, FITC-PTAP peptide / Tsg101 binding; Potency, µM (series often up to 115 µM), for the others: at the top dose activity change, negative = inhibition, usual class: inhibitors; 340,000 tested, under 10 active; AID 493005, 2010; active = well fitted inhibition curve with a large enough effect in the main read-out, with a control signal flat, not every such curve was filed as active; inconclusive = small, poorly fitted or top-dose-only effect, or effect the other way, or a change in a side signal; inactive = no such curve, though single readings can be large or run the other way; also: % of control where 0% means no effect
Target sequence (Q99816 whole entry, looked up): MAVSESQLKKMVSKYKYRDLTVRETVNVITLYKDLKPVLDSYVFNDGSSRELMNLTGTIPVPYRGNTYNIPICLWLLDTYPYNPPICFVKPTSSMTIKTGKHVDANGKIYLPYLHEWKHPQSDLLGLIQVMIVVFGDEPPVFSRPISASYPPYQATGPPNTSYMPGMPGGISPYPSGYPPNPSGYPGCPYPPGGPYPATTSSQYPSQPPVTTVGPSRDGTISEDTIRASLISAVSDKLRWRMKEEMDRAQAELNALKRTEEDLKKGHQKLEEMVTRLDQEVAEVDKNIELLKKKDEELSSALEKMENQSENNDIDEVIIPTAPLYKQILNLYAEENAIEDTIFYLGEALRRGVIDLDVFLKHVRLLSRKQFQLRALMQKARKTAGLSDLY
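Fluorescence anisotropy tracks displacement of a FITC-tagged PTAP peptide (50 nM) from the Tsg101 binding domain (10 uM), following a 20 min room-temperature incubation at pH 7.5.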
MCF10A rereplic – A quantitative high throughput screen for small molecules that induce DNA re-replication in MCF 10a normal breast cells | MCF 10A DNA re-replication, Hoechst nuclear intensity, 48 h | Potency, µM (doses to about 46.1 µM), inactives show top-dose activity, positive = re-replication, usual class: activators | actives 2.9% (n = 350,000) | AID 624296, 2012; also: % of control where 0% means no effect; nearly all actives have a fitted effect of over 50% in size
PINK1 expr mod – A Quantitative High throughput Screen to Identify Chemical Modulators of PINK1 Expression. PINK1 immunofluorescence, high-content cytometry, 24 h. Potency, µM (series often up to 76.6 µM), inactives show at the top dose activation (PINK1 increase), usual class: activators. actives 0.2% (n = 410,000); active = well fitted activation curve with a large enough effect; inconclusive = small, poorly fitted or top-dose-only effect; cell line not stated here; also: % of control where 0% means no effect; nearly all actives have a fitted effect of over 65% in size
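Compound titrations (5 concentrations, 24 h) on a stable cell line; DMSO and CCCP controls. Endpoint: fixed-cell PINK1 immunofluorescence with mitochondrial, cell and nuclear markers, scanned by microplate cytometer.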
KB-V1 MDR tox – qHTS assay for MDR1-selective chemotherapeutics: Primary screen using the drug-selected MDR subline cells KB-V1. Potency, µM (doses to about 46.1 µM), actives largely listed as cytotoxic. actives 3.4% (n = 400,000). KB-V1 MDR cells viability, CellTiter-Glo, 72 h; also: % is scaled to controls: 0 for no effect and ±100 for the full control effect; nearly all actives have a fitted effect of over 60% in size
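Readout: CellTiter-Glo luminescence, 10 min after addition. Cells: KB-V1 MDR subline, 72 h at 37 degrees C with compound. Analysis: corrected, normalized data fitted to concentration-effect curves.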
SW480 rereplic – A quantitative high throughput screen for small molecules that induce DNA re-replication in SW480 colon adenocarcinoma cells; SW480 DNA re-replication, Hoechst DNA content imaging, 48 h; Potency, µM (doses to about 46.1 µM), for the others: at the highest dose re-replication activation, most hits filed as activators; actives 1.8% (n = 340,000); AID 624297, 2012; also: % of control where 0% means no effect; nearly all actives have a fitted effect of over 55% in size
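Image-based DNA-content assay: after two days of treatment, nuclei were labelled with the DNA dye Hoechst and imaged, and hits were compounds raising the count of nuclei showing high fluorescence intensity.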
The depositor's hits bear a star; ! = a repeat was not active; [ ] = dose if it differs, or a comment. Unless noted, calls follow the shape of the dose curve; as a rule, active = well fitted curve in the direction sought with a large enough effect; inconclusive = small, poorly fitted or top-dose-only effect, or another doubt; inactive = no such curve, though single readings can be large; an effect the other way counts as inactive or inconclusive. Potency is read from the fitted curve at half-maximal effect.

What do the screens show for `COc1cccc(NC(=O)C2CCCN(S(=O)(=O)c3ccc4[nH]c(=O)ccc4c3)C2)c1` (stereo unspecified)?
KB-3-1 cytotox: inactive; PINK1 expr mod: -1%; KB-V1 MDR tox: inconclusive

What do the screens show for `CN(C)C(=O)c1ccc(NC(=O)Cn2nc(-c3ccccc3)c3ccccc3c2=O)cc1`?
KB-3-1 cytotox: inactive; PINK1 expr mod: 2%; KB-V1 MDR tox: inactive

What do the screens show for `CCN1CCc2nc3sc(C(=O)c4ccc(F)cc4)c(N)c3cc2C1`?
KB-3-1 cytotox: inactive; PINK1 expr mod: inconclusive; KB-V1 MDR tox: inactive

How did O=C(NCCN1CCOCC1)c1ccc2c(c1)N(Cc1ccccc1F)C(=O)c1ccccc1S2 do in these assays?
KB-3-1 cytotox: inactive; PTAP TSG101 blk: -1%; MCF10A rereplic: inconclusive; PINK1 expr mod: 1%; KB-V1 MDR tox: inactive; SW480 rereplic: inconclusive

How did Cc1nn(-c2ccccc2)c2c1C(c1ccc([N+](=O)[O-])cc1)N1C(=N2)C(=O)Nc2ccccc21 (stereo unspecified) do in these assays?
KB-3-1 cytotox: 23µM*; PTAP TSG101 blk: -4%; MCF10A rereplic: -4%; PINK1 expr mod: -1%; KB-V1 MDR tox: 18µM*; SW480 rereplic: -5%

Results for Cc1ccc2c(c1)c1c3n2CCN(C(=O)CN2CCN(C)CC2)C3CCC1 (stereo unspecified) ?
KB-3-1 cytotox: inconclusive; PTAP TSG101 blk: -1%; MCF10A rereplic: inconclusive; PINK1 expr mod: 0%; KB-V1 MDR tox: 21µM*; SW480 rereplic: inconclusive

Results for C/C(=N\NC(=O)CN1CCCCC1)c1ccccc1O ?
KB-3-1 cytotox: inactive; PTAP TSG101 blk: -1%; MCF10A rereplic: 15%; PINK1 expr mod: 1%; KB-V1 MDR tox: inactive; SW480 rereplic: 6.5µM*

What do the screens show for `COc1ccc(-c2cc(-c3ccc(O)cc3)nc(N)c2C#N)cc1`?
KB-3-1 cytotox: inactive; PTAP TSG101 blk: -3%; MCF10A rereplic: inconclusive; PINK1 expr mod: 5%; KB-V1 MDR tox: inactive; SW480 rereplic: 22%

How did O=C(Nc1cccc(C(F)(F)F)c1)C1CCCN1S(=O)(=O)c1cccc2cccnc12 (stereo unspecified) do in these assays?
KB-3-1 cytotox: inactive; PTAP TSG101 blk: -5%; MCF10A rereplic: 2%; PINK1 expr mod: -4%[38.3 µM]; KB-V1 MDR tox: 2.6µM*; SW480 rereplic: -8%

How did c1ccc2c(c1)nc(NCc1ccc3c(c1)OCO3)n2CCN1CCOCC1 do in these assays?
KB-3-1 cytotox: inactive; PTAP TSG101 blk: -8%; MCF10A rereplic: -2%; PINK1 expr mod: -1%; KB-V1 MDR tox: inactive; SW480 rereplic: 1%

Results for Cc1ccc(-c2nnc(SCC(=O)Nc3sc(C)c(C)c3C#N)n2C)cc1 ?
KB-3-1 cytotox: inactive; PTAP TSG101 blk: -3%; MCF10A rereplic: -11%; PINK1 expr mod: 4%; KB-V1 MDR tox: inactive; SW480 rereplic: 4%

Results for O=C(c1cccc(Br)c1)c1cn(-c2ccccc2)nc1C(=O)c1ccccc1 ?
KB-3-1 cytotox: inactive; PTAP TSG101 blk: -1%; MCF10A rereplic: 2%; PINK1 expr mod: 4%; KB-V1 MDR tox: 12µM*; SW480 rereplic: 6%

How did CCOc1ccc(NC(=O)CN2C(=O)CC(C)Sc3ccccc32)cc1 (stereo unspecified) do in these assays?
KB-3-1 cytotox: inactive; PINK1 expr mod: -1%; KB-V1 MDR tox: inactive

How did CC(C)N=c1c([N+](=O)[O-])nn(C)n1O do in these assays?
KB-3-1 cytotox: inactive; PTAP TSG101 blk: -3%; MCF10A rereplic: 0.73µM*; PINK1 expr mod: 1%; KB-V1 MDR tox: inactive; SW480 rereplic: inconclusive

Results for C[n+]1cn(CC(O)COCc2ccccc2)c2ccccc21 (stereo unspecified) ?
KB-3-1 cytotox: inactive; PTAP TSG101 blk: -3%; MCF10A rereplic: 6%; PINK1 expr mod: 0%; KB-V1 MDR tox: inactive; SW480 rereplic: -2%

What do the screens show for `COc1ccc(-n2cnnc2SCC(=O)Nc2cccc(S(=O)(=O)N3CCCCC3)c2)cc1`?
KB-3-1 cytotox: inactive; PTAP TSG101 blk: -3%; MCF10A rereplic: 15%; PINK1 expr mod: 1%; KB-V1 MDR tox: 15µM*; SW480 rereplic: 11%

How did COC(=O)c1cccc(C(=O)NCc2nc(-c3ccccc3NC(C)=O)oc2C)c1 do in these assays?
PINK1 expr mod: 0%

What do the screens show for `CC1=CC2C(C(C)C)CCC(C)(O)C2CC1` (stereo unspecified)?
PINK1 expr mod: 1%

How did Cc1cc(C(=O)N/N=C/c2ccc(-c3ccc([N+](=O)[O-])cc3Cl)o2)n[nH]1 do in these assays?
KB-3-1 cytotox: inactive; PTAP TSG101 blk: -21%; MCF10A rereplic: 18µM*; PINK1 expr mod: 1%; KB-V1 MDR tox: inactive; SW480 rereplic: 18µM*

What do the screens show for `CCCCCCCCC1=NCCc2c1[nH]c1ccccc21`?
KB-3-1 cytotox: inactive; PTAP TSG101 blk: -2%; MCF10A rereplic: 12µM*; PINK1 expr mod: 0%; KB-V1 MDR tox: inactive; SW480 rereplic: inconclusive

How did COC(=O)Nc1ccc(S(=O)(=O)N2CCCCC2)cc1 do in these assays?
KB-3-1 cytotox: inconclusive; PTAP TSG101 blk: -5%; MCF10A rereplic: 7%; PINK1 expr mod: inconclusive; KB-V1 MDR tox: 8.2µM*; SW480 rereplic: -3%

What do the screens show for `O=C(CC(=O)NCc1cccnc1)NCc1cccnc1`?
KB-3-1 cytotox: inactive; PTAP TSG101 blk: -3%; MCF10A rereplic: -7%; PINK1 expr mod: 1%; KB-V1 MDR tox: inactive; SW480 rereplic: 1%

Results for COC(=O)c1cc(OC)c(OC)cc1NC(=O)CN1CCCCC1 ?
KB-3-1 cytotox: inactive; PTAP TSG101 blk: -6%; MCF10A rereplic: 16%; PINK1 expr mod: 8%[38.3 µM]; KB-V1 MDR tox: 16µM*; SW480 rereplic: -4%

What do the screens show for `CCc1cccc(C)c1NC(=O)CSc1nnc(C)o1`?
KB-3-1 cytotox: inactive; PTAP TSG101 blk: -2%; MCF10A rereplic: 0%; PINK1 expr mod: 1%; KB-V1 MDR tox: inactive; SW480 rereplic: -4%

How did N#CCCN1CCN(C(=S)c2ccc(-c3cc(Cl)ccc3Cl)o2)CC1 do in these assays?
KB-3-1 cytotox: inactive; PTAP TSG101 blk: -2%; MCF10A rereplic: 8%; PINK1 expr mod: 4%; KB-V1 MDR tox: 6.5µM*; SW480 rereplic: 2%

Screening data (PubChem BioAssay)
